From PubChem BioAssay
HttQ103 aggreg = qHTS Multiplex Assay to Identify Dual Action Probes in a Cell Model of Huntington: Aggregate Formation (GFP); AID 1688, 2009; PC12 HttQ103-GFP aggregates, Acumen cytometry, 40 h; Potency, µM (highest dose often 46.1 µM), for the others: at the top dose activity change, negative = inhibition, usual class: inhibitors; 220,000 tested, 1.1% active; further: potency means the concentration at half of the fitted maximal effect; on the % scale 0 is the no-effect control and ±100 the full control effect; nearly all actives have a fitted effect of over 60% in size
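PC12 cells with ecdysone-inducible HTT exon1 Q103-GFP, induced by 100 nM tebufenozide, given compounds in a concentration series. GFP aggregates (1–25 um, 6 SD above background) counted in lysates by laser-scanning cytometry, 488 nm excitation.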
HPGD inh = qHTS Assay for Inhibitors of HPGD (15-Hydroxyprostaglandin Dehydrogenase) | Potency, µM, for inactives: at the highest dose activity change, negative = inhibition, usual class: inhibitors | AID 894, 2007 | 150,000 tested, 4.3% active | purified HPGD, NADH fluorescence kinetic, PGE2 substrate; active means well fitted inhibition curve with a large enough effect, not every such curve was filed as active; inconclusive means small, poorly fitted or top-dose-only effect, or another doubt; inactive means no such curve, though single readings can be large or run the other way; further: potency means the concentration at half of the fitted maximal effect; on the % scale 0 is the no-effect control and ±100 the full control effect
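NADH formation kinetics: reaction with 30 uM PGE2 and 1 mM NAD+ (final), 20 nM enzyme, Tris-HCl pH 8 with Tween 20, after 15 min compound preincubation at room temperature. Fluorescence change, last versus first of five reads.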
IMPase cell inh = qHTS Assay for Identifying the Cell-Membrane Permeable IMPase Inhibitors; AID 901, 2007; CHO-M1 cells, IP1 accumulation, HTRF TR-FRET ratio; inhibition (IP1 accumulation), % at 46.1 µM; 120,000 tested, under 10 active; Inositol monophosphatase 1 (Rattus norvegicus), P97697; active means well fitted curve in the direction sought with a large enough effect in the signal ratio, not every such curve was filed as active; inconclusive means small, poorly fitted or top-dose-only effect, or a change in a side signal; inactive means no such curve, though single readings can be large or run the other way; the % refers to the signal ratio;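 further: cells stimulated with carbachol in lithium chloride buffer; plate controls were DMSO basal wells for no effect and reference inhibitor wells for full effect; higher means more IMPase inhibition seen as more IP1 and lower FRET ratio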
Target sequence (P97697 whole entry, looked up): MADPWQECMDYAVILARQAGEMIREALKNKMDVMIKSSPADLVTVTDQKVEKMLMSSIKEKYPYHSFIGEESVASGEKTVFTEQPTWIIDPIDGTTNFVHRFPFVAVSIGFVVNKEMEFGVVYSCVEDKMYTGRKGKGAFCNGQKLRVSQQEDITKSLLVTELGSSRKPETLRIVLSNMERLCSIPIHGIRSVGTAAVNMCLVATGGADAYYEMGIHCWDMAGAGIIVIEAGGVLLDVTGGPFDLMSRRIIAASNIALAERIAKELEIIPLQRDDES
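The IP-One HTRF competitive assay in carbachol-stimulated CHO-M1 cells quantifies cellular IP1. Compounds spanned up to 46 uM final, and activity is expressed as AC50 from concentration-response fits of the ratio and donor data.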
IMPase Li cell = qHTS Assay for Identifying the Cell-Membrane Permeable IMPase Inhibitors: Potentiation with Lithium | CHO-M1 cells, IP1 TR-FRET (IP-One), carbachol + lithium | Potency, µM (series often up to 59.4 µM), for the others: top-dose activity, negative = IMPase inhibition, usual class: inhibitors | 210,000 tested, 0.35% active | AID 1457, 2008;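 further: IP1 builds up when IMPase is blocked and the TR-FRET signal falls; potency means the concentration at half of the fitted maximal effect; plate controls were basal vehicle for no effect and high inhibitor control for full effect; nearly all actives have a fitted effect of over 50% in size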
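CHO cells stably expressing M1 receptor (2000/well) were cultured 16–30 h, then exposed to compounds with a small lithium addition for 30 min at 37C. IP1 was measured by TR-FRET competition; AC50 from Hill fits.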
HTT cytoprotect = qHTS Multiplex Assay to Identify Dual Action Probes in a Cell Model of Huntington: Cytoprotection (ATP). PC12 HTT-Q103 induced, cytoprotection, ATP luminescence, 40 h. Potency, µM (titrated, usually from 56.4 µM), for inactives: cytoprotection (ATP increase), actives largely listed as activators. 230,000 tested, 0.14% active; further: potency means the concentration at half of the fitted maximal effect; % of control where 0% means no effect; nearly all actives have a fitted effect of over 45% in size
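Readout: ATPlite luminescence (ATP level). Model: stable PC12, inducible Htt exon1 Q103-GFP. Inducer: tebufenozide, 100 nM final. Compounds: dose series. No G418 in medium.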
ALDH1A1 inh = qHTS Assay for Inhibitors of Aldehyde Dehydrogenase 1 (ALDH1A1). Aldehyde dehydrogenase 1A1 (Homo sapiens), P00352. Purified ALDH1A1, NADH fluorescence, propionaldehyde substrate. Potency, µM (doses to about 75.3 µM), inactives show at the highest dose activity, negative = inhibition, most hits filed as inhibitors. 220,000 tested, 7.3% active. AID 1030, 2008; active means well fitted inhibition curve with a large enough effect, not every such curve was filed as active; inconclusive means small, poorly fitted or top-dose-only effect, or another doubt; inactive means no such curve, though single readings can be large or run the other way;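 further: potency means the concentration at half of the fitted maximal effect; plate controls were no enzyme wells and a reference inhibitor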
Target sequence (P00352 whole entry, looked up): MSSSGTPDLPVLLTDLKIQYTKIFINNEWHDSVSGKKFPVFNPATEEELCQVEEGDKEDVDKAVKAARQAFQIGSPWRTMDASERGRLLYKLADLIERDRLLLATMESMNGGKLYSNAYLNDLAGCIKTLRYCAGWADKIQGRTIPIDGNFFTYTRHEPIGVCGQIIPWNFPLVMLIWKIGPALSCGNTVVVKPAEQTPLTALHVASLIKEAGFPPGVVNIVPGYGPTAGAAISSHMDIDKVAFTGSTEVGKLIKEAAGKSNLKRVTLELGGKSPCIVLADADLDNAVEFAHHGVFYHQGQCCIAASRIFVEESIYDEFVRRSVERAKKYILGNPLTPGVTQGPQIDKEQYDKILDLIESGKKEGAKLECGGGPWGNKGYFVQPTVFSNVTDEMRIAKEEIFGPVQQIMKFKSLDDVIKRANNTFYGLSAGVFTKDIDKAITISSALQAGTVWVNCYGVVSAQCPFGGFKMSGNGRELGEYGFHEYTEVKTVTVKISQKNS
Active calls of the source: *; ? = inconclusive; . = no result given; [ ] = another dose, or the depositor's remark. Only some compounds are listed: those with a hit (about 9.4% of all), similar ones and a draw of the others. Unless noted, the call rests on the fitted dose curve; in most records, active means well fitted curve in the direction sought with a large enough effect; inconclusive means small, poorly fitted or top-dose-only effect, or another doubt; inactive means no such curve, though single readings can be large; an effect the other way counts as inactive or inconclusive.

SMILES	HttQ103 aggreg	HPGD inh	IMPase cell inh	IMPase Li cell	HTT cytoprotect	ALDH1A1 inh
O=C(Cc1ccccc1)c1ccc2c(c1)OCCO2	9%[9.22 µM]	.	.	5%	-19%[10 µM]	-7%
CC(C)CO/N=C1/C[C@@H](O)[C@@H](O)[C@@H]2[C@@H]3C(=O)N([C@@H](C)c4ccccc4)C(=O)[C@H]3CC[C@H]12	.	.	.	.	?	2%[13.5 µM]
CC(=O)Nc1ccc(OCCC[n+]2ccccc2)cc1	0%[9.22 µM]	.	.	1%	-2%[10 µM]	2.5µM*
COCCNc1nc(-c2ccc(OC)cc2)c(-c2ccc(OC)cc2)s1	?	.	.	22%	-11%[10 µM]	28µM*
COC(=O)C1=C(C)[C@H](O)[C@@H](C)[C@](C)(c2cc(OC)c(C)c(OC)c2COc2ccccc2)O1	.	-6%	.	11%	?	9%
Cc1ccc(OCc2nnc(SCC(=O)N3CCOCC3)n2C)cc1	4%	-14%	9	12%[38.3 µM]	13µM*	-1%
O=c1c(-c2ccccc2)nc2cnc(N3CCNCC3)nc2n1C1CC1	.	?	.	-10%	-2%	?
Cc1cccc(C)c1NC(=O)c1ccc(-c2ccc(Cl)cc2Cl)o1	11µM*	-14%	3	12%[38.3 µM]	-19%	-8%
Cc1cc(OCC(=O)N2CCCC2)cc(C)c1Cl	2%	11µM*	-5	7%[38.3 µM]	10%	26%
Cn1cccc1C(=O)N1CCC2(CC1)CN(c1ccncc1)C2	.	-6%	.	4%	25%	2%
CCOC(=O)c1c(-c2ccc(C)o2)csc1NC(=O)CSc1nncs1	2%[9.22 µM]	20µM*	8	8%[38.3 µM]	26%	11µM*
COC(=O)c1c(NC(=O)CSc2ncnc3[nH]ncc23)sc2c1CCC2	16%	.	.	-8%	-18%	14µM*
Cc1cccc2sc(NC(=O)C3CCN(S(=O)(=O)c4cc([N+](=O)[O-])ccc4Cl)CC3)nc12	-24%	-20%	22	15%	-2%[10 µM]	7.1µM*
O=[N+]([O-])c1cc(Cl)cc(/C=N\Nc2ccccn2)c1O	2.2µM*	-17%	5	1%[38.3 µM]	-72%	1%
Cc1cc(-c2cc(C)c(O)c(C(C)(C)C)c2)cc(C(C)(C)C)c1O	.	-6%	.	1%	8%[10 µM]	10%[13.5 µM]
CCOc1cc(/C=C(\C#N)C(=O)NCC2CCCO2)ccc1OCC(N)=O (centres undefined)	19%[9.22 µM]	.	.	2%	25%[10 µM]	-14%
Cc1ccc(NC(=S)NCc2ccc3[nH]c4c(c3c2)CCCC4)cc1	3%	-36%	.	25%	.	18µM*
O=C(CSc1ccc(Cl)cc1)N1CCC(c2nc3ccccc3s2)CC1	?	-5%	1	16%[38.3 µM]	-27%	-14%
CC(C)c1nc2ccccc2n1CC(O)COC1CCCCC1 (centres undefined)	-18%	.	.	5%	-23%	28µM*
N#CC1=C2SCCN2C(=O)C(C#N)C12CCCCC2 (centres undefined)	6%	.	0	.	4%	0.56µM*
CCCC1(C(=O)OC)C=C2C(=C(C)C(=O)C2C)CN1 (centres undefined)	.	?	.	-4%	1%	?
CCCOC(=O)c1c(NC(=O)C2c3ccccc3Oc3ccccc32)sc2c1CCCC2	.	.	-3	.	.	.
CN(C)Cc1c(O)c(Cl)cc2c3c(c(=O)oc12)CCCC3	6%	?	?	?	10%	?
COC(=O)CC1Oc2cc3oc4c(c3cc2O1)C(=O)CC(C)(C)C4 (centres undefined)	.	25µM*	.	-2%	-45%	10µM*
O=C(NC(NC(=S)Nc1c(Cl)cc(Cl)cc1Cl)C(Cl)(Cl)Cl)OCc1ccccc1 (centres undefined)	-22%	-8%	3	23%	7%[10 µM]	3.5µM*
SMILES	HttQ103 aggreg	HPGD inh	IMPase cell inh	IMPase Li cell	HTT cytoprotect	ALDH1A1 inh
O=Cc1ccc2noc(-c3ccc(Cl)cc3)c2c1	-22%	-24%	-3	18%[38.3 µM]	-5%	22µM*
C=C1CCC(O)C/C1=C/C=C1\CCC[C@]2(C)[C@@H]([C@H](C)/C=C/[C@H](C)C(C)C)CC[C@@H]12 (some centres undefined)	4%	.	.	.	11%	.
O=S(=O)(Nc1cccc(S(=O)(=O)N2CCOCC2)c1)c1ccc2c(c1)OCCO2	4%	.	.	4%	-35%	25µM*
O=S(=O)(c1ccccc1)N1CCC2(CCN(c3ncccn3)CC2)CC1	.	-13%	.	-1%	9%	0%
O=C(/C(=C/c1ccc(Cl)cc1)c1nc2ccccc2[nH]1)c1cccs1	5µM*	?	7	58%[38.3 µM]	-110%	?
CCN1CCc2c(sc(NC(=S)NC(=O)c3ccco3)c2C(N)=O)C1	-1%[9.22 µM]	.	.	.	9%[10 µM]	7.9µM*
Cc1ccccc1-n1nnnc1-c1ccccc1	-20%	-13%	2	1%[38.3 µM]	-6%	4.5µM*
CCOc1ccc(NC(=S)Nc2cc(C)[nH]n2)cc1	3%	.	.	4%	18%[10 µM]	14µM*
CN1C[C@@H](O)[C@@H](O)[C@@H](O)[C@@H]1CO	.	.	.	.	8%[1.9 µM]	.
O=c1oc2c3c4c(cc2s1)CCCN4CCC3	-1%[9.22 µM]	22µM*	8	20%[38.3 µM]	9%	25µM*
Cc1ccc(NC(=O)CNC2CCS(=O)(=O)C2)cc1C (centres undefined)	1%	.	.	10%	-38%	16µM*
Oc1c(N=NC(=S)Nc2ccccc2F)c2ccccc2n1Cc1ccccc1Cl	-29%	.	.	-4%	-6%	?
CN(c1cccc(Cl)c1)S(=O)(=O)c1cccc(C(=O)Nc2ccc3c(c2)CCC3)c1	-6%	-20%	.	10%	-7%[10 µM]	11µM*
COc1ccc(NC2C[C@H]3CCCC(=O)N4CC[C@@H](C2)[C@@H]34)cc1 (some centres undefined)	.	0%	.	9%	14%	4%
CSC(=Nc1ccccc1)C1=C(O)COC1=O	18%	-2%	?	-6%	-1%[10 µM]	25µM*
CCC(=O)c1c[nH]c(C(=O)NCCc2ccccn2)c1	2%	-3%	1	-6%	3%[10 µM]	7%
Cc1ccc(SCCNC(=O)CN(c2ccccc2)S(=O)(=O)N(C)C)cc1	.	.	5	.	.	.
O=C(Nc1ccc(N2CCN(c3ccc(O)cc3)CC2)cc1)Oc1ccccc1	15%	-2%	16	32%[38.3 µM]	-16%	11µM*
